Activity calls are given as the source filed them. How the source made its calls: active means hit-call score of the fitted dose curve at least 0.9, where 1 is the maximum; inactive means score below 0.9.
How the values were obtained:
[1] = APR_HepG2_CellCycleArrest_24hr: Apredica 24-hour HepG2 Assay for Cell Cycle Arrest (AID 2282905); conditions: imaging, actives raise or lower the signal;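 further: cell cycle arrest scored as ratio of 2N to 4N nuclear DNA content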
Method in brief: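 After 24 h exposure at 0.39–200 uM in 0.5% DMSO, fixed cells received Hoechst 33342 staining. Imaging quantified per-nucleus DNA content; gain or loss fitted against DMSO controls.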

[2] = APR_HepG2_NuclearSize_24hr: Apredica 24-hour HepG2 Assay for Nuclear Size (AID 2282907); conditions: high-content imaging, actives raise or lower the signal
Method in brief: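 Nuclear size from Hoechst 33342-stained, formaldehyde-fixed HepG2 nuclei imaged by high-content microscopy, after 24 h dosing at ten concentrations from 0.39 to 200 uM in 0.5% DMSO; gain or loss relative to DMSO baseline.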

[3] = APR_HepG2_CellLoss_24hr: Apredica 24-hour HepG2 Assay for Cell Loss (AID 2282908); conditions: high-content imaging
Method in brief: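 Nuclei stained with Hoechst 33342 after formaldehyde fixation (3.7%) were imaged at 20x to count cells. Exposure lasted 24 hr, at ten concentrations from 0.39 to 200 uM in duplicate, with 0.5% v/v DMSO. Fit bidirectional, relative to DMSO.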

[4] = APR_HepG2_MicrotubuleCSK_24hr: Apredica 24-hour HepG2 Assay for Microtubule CSK Stabilty (AID 2282909); conditions: HepG2 microtubule cytoskeleton imaging, actives raise or lower the signal
Method in brief: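 Fixed HepG2 cells were stained for alpha-tubulin and imaged after 24 hr exposure to ten concentrations spanning 0.39–200 uM in 0.5% DMSO. Signal change was fitted in both directions relative to DMSO; taxol was the positive control.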

[5] = APR_HepG2_MitoticArrest_24hr: Apredica 24-hour HepG2 Assay for Mitotic Arrest (AID 2282910); conditions: high-content imaging, actives raise or lower the signal
Method in brief: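 Treatment lasted 24 hr in the human HepG2 line at 0.39–200 uM, solvent held at 0.5% DMSO. Fixed cells were stained with Hoechst 33342 and anti-phospho-histone H3, imaged at 20x, and analysed by gain- or loss-of-signal fitting against DMSO.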

[6] = APR_HepG2_MitoMembPot_24hr: Apredica 24-hour HepG2 Assay for Mitochondrial Membrane Potential (AID 2282911); conditions: imaging, actives raise or lower the signal
Method in brief: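 Human hepatoma HepG2 cultures received ten compound concentrations up to 200 uM for 24 hr. Membrane-potential dye signal, captured by automated fluorescence microscopy, was scored for gain or loss against DMSO controls.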

[7] = APR_HepG2_MitoMass_24hr: Apredica 24-hour HepG2 Assay for Mitochondrial Mass (AID 2282912); conditions: high-content imaging, actives raise or lower the signal
Method in brief: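 Endpoint is MitoTracker Red CMXRos (250 nM, 30 min, pre-fixation) intensity from 20x high-content imaging, nuclei located by Hoechst. Human HepG2 cells received ten concentrations from 0.39 to 200 uM in 0.5% DMSO for 24 hr, duplicate wells. Bidirectional fit relative to DMSO.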

[8] = APR_HepG2_p53Act_24hr: Apredica 24-hour HepG2 Assay for p53 Activation (AID 2282913); conditions: high-content imaging, actives raise or lower the signal;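 further: p53 protein immunofluorescence averaged per cell in HepG2 with Hoechst nuclei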
Method in brief: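 Automated fluorescence imaging quantifies p53 immunostaining in HepG2 cells after a 24 hr exposure (0.39–200 uM, duplicate, 0.5% DMSO). Nuclei are located by Hoechst 33342 staining.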

[9] = APR_HepG2_CellCycleArrest_72hr: Apredica 72-hour HepG2 Assay for Cell Cycle Arrest (AID 2282914); conditions: high-content imaging, actives raise or lower the signal
Method in brief: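 Cell cycle arrest in HepG2 was scored from nuclear DNA content after 72 hr compound treatment (0.39–200 uM). Activity, either gain or loss, was fitted against the DMSO baseline.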

[10] = APR_HepG2_CellLoss_72hr: Apredica 72-hour HepG2 Assay for Cell Loss (AID 2282915); conditions: high-content imaging
Method in brief: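 HepG2 cells were exposed for 72 hr to compounds at 0.39–200 uM (ten concentrations, duplicate) in 0.5% v/v final DMSO. Nuclei were stained with Hoechst 33342 after 3.7% formaldehyde fixation, imaged at 20x, and counted; fits bidirectional versus DMSO.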

[11] = APR_HepG2_P-H2AX_72hr: Apredica 72-hour HepG2 Assay for H2AX Phosphorylation (AID 2282916); conditions: imaging, actives raise or lower the signal;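 further: phospho-histone H2A.x immunostain intensity per cell marking DNA damage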
Method in brief: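 Phospho-histone H2A.x immunofluorescence, multiplexed with Hoechst and c-Jun, quantified by high-content imaging. Compounds applied to HepG2 for 72 h across ten concentrations (0.39–200 uM, 0.5% DMSO), in duplicate; DMSO baseline.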

[12] = APR_HepG2_MitoMembPot_72hr: Apredica 72-hour HepG2 Assay for Mitochondrial Membrane Potential (AID 2282917); conditions: imaging, actives raise or lower the signal
Method in brief: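 HepG2 cells exposed 72 h to compounds at 0.39–200 uM (0.5% v/v DMSO, duplicates); MitoTracker Red CMXRos 250 nM loaded 30 min before 3.7% formaldehyde fixation, imaged by HCS fluorescence. Bidirectional fit versus DMSO.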

[13] = APR_HepG2_MitoticArrest_72hr: Apredica 72-hour HepG2 Assay for Mitotic Arrest (AID 2282918); conditions: high-content imaging, actives raise or lower the signal
Method in brief: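 Mitotic arrest in HepG2 is scored from phospho-histone H3 staining after 72 hr dosing across 0.39–200 uM, with DMSO at 0.5% v/v. Nuclei are identified by Hoechst 33342 and fluorescence intensity is quantified per cell.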

[14] = APR_HepG2_MicrotubuleCSK_72hr: Apredica 72-hour HepG2 Assay for Microtubule CSK Stabilty (AID 2282919); conditions: HepG2 microtubule cytoskeleton, high-content imaging, actives raise or lower the signal
Method in brief: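 Ten-point dosing (0.39–200 uM, 0.5% DMSO) of HepG2 for 72 hr, with taxol as the cytoskeletal positive control. The cells were formaldehyde-fixed and then stained with alpha-tubulin/Cy5 and Hoechst. Imaging at 20x used a −2 um Z offset for tubulin.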

[15] = APR_HepG2_StressKinase_72hr: Apredica 72-hour HepG2 Assay for Stress Kinase (AID 2282921); conditions: HepG2 stress kinase (phospho-c-Jun) imaging, actives raise or lower the signal
Method in brief: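 Stress kinase signal is phospho-c-Jun immunofluorescence (1:500 primary, Cy3 secondary) in fixed, permeabilized human HepG2 cells imaged at 20x. Exposure lasted 72 hr over ten concentrations from 0.39 to 200 uM, 0.5% DMSO, in duplicate. Bidirectional fit versus DMSO.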

[16] = APR_HepG2_StressKinase_24hr: Apredica 24-hour HepG2 Assay for Stress Kinase (AID 2282922); conditions: HepG2 stress kinase (phospho-c-Jun) imaging, actives raise or lower the signal
Method in brief: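 After 24 hr compound treatment (up to 200 uM, final DMSO 0.5% v/v), HepG2 cells are fixed and multiplex-labeled; phospho-c-Jun intensity is captured by high-content fluorescence imaging and analyzed relative to DMSO.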

[17] = APR_HepG2_p53Act_72hr: Apredica 72-hour HepG2 Assay for p53 Activation (AID 2282923); conditions: high-content imaging, actives raise or lower the signal;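 further: average cellular p53 protein immunofluorescence intensity in HepG2 cells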
Method in brief: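 After 72 h with compound (ten points, 0.39 to 200 uM, final DMSO 0.5% v/v), fixed HepG2 cells were labelled with sheep anti-p53 and Hoechst 33342 and imaged; gain or loss versus DMSO scored.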

[18] = APR_HepG2_MitoMass_72hr: Apredica 72-hour HepG2 Assay for Mitochondrial Mass (AID 2282924); conditions: high-content imaging, actives raise or lower the signal;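 further: MitoTracker Red CMXRos stain intensity per cell imaged as mitochondrial mass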
Method in brief: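 Steps: treat HepG2 72 hr (0.39–200 uM, duplicate wells); load MitoTracker Red CMXRos, 250 nM, 30 min; fix with 3.7% formaldehyde, permeabilise with 0.5% Triton X-100; capture images, nuclei via Hoechst 33342; fit bidirectionally against DMSO.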

[19] = APR_HepG2_NuclearSize_72hr: Apredica 72-hour HepG2 Assay for Nuclear Size (AID 2282925); conditions: high-content imaging, actives raise or lower the signal
Method in brief: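 Compounds (0.39–200 uM, final DMSO 0.5%) were applied to HepG2 for 72 hr. Cells were then formaldehyde-fixed, permeabilized and labelled with Hoechst 33342. Nuclear diameter was quantified from six images per well.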

[20] = APR_HepG2_P-H2AX_24hr: Apredica 24-hour HepG2 Assay for H2AX Phosphorylation (AID 2282920); conditions: high-content imaging, actives raise or lower the signal
Method in brief: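 Signal comes from a FITC-labeled secondary detecting phospho-histone H2A.x in fixed HepG2 cells, quantified by automated imaging at 20x. Dosing ran 24 hr across 0.39–200 uM with 0.5% v/v DMSO.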

Question: With CC(C)(O)c1ccc(CNC(=O)c2cccnc2Oc2ccc(F)cc2)cc1 as the compound, how does the outcome [1] read?
Answer: inactive

Question: And the outcome [2]?
Answer: inactive

Question: What about the outcome [3] of the same compound?
Answer: inactive

Question: What about the outcome [4] of the same compound?
Answer: inactive

Question: And the outcome [5]?
Answer: inactive

Question: What about the outcome [6] of the same compound?
Answer: inactive

Question: And the outcome [7]?
Answer: inactive

Question: What about the outcome [8] of the same compound?
Answer: inactive

Question: What about the outcome [9] of the same compound?
Answer: inactive

Question: And the outcome [10]?
Answer: inactive

Question: What about the outcome [11] of the same compound?
Answer: inactive

Question: What about the outcome [12] of the same compound?
Answer: inactive

Question: And the outcome [13]?
Answer: inactive

Question: What about the outcome [14] of the same compound?
Answer: inactive

Question: And the outcome [15]?
Answer: inactive

Question: What about the outcome [16] of the same compound?
Answer: inactive

Question: What about the outcome [17] of the same compound?
Answer: inactive

Question: And the outcome [18]?
Answer: inactive

Question: What about the outcome [19] of the same compound?
Answer: inactive

Question: Which outcome [1] does the source give for NC1CCCCC1 here?
Answer: inactive

Question: What about the outcome [2] of the same compound?
Answer: inactive

Question: And the outcome [3]?
Answer: inactive

Question: And the outcome [4]?
Answer: inactive

Question: What about the outcome [5] of the same compound?
Answer: inactive

Question: And the outcome [6]?
Answer: inactive

Question: And the outcome [7]?
Answer: inactive

Question: And the outcome [9]?
Answer: inactive

Question: And the outcome [10]?
Answer: inactive

Question: And the outcome [11]?
Answer: inactive

Question: And the outcome [12]?
Answer: inactive

Question: What about the outcome [13] of the same compound?
Answer: inactive

Question: What about the outcome [14] of the same compound?
Answer: inactive

Question: What about the outcome [20] of the same compound?
Answer: inactive

Question: And the outcome [15]?
Answer: inactive

Question: And the outcome [16]?
Answer: inactive

Question: What about the outcome [18] of the same compound?
Answer: inactive

Question: And the outcome [19]?
Answer: inactive

Question: What does the source list for CO[C@@H]1COCC[C@@H]1N[C@@H]1CC[C@@](C(=O)N2CCc3ncc(C(F)(F)F)cc3C2)(C(C)C)C1?
Answer: outcome [1]: inactive; outcome [2]: inactive; outcome [3]: inactive; outcome [4]: inactive; outcome [5]: inactive; outcome [6]: inactive; outcome [7]: inactive; outcome [8]: inactive; outcome [9]: inactive; outcome [10]: inactive; outcome [11]: inactive; outcome [12]: inactive; outcome [13]: inactive; outcome [14]: inactive; outcome [15]: inactive; outcome [17]: inactive; outcome [18]: inactive; outcome [19]: inactive

Question: Which results are given for S=c1[nH]c2ccccc2s1?
Answer: outcome [1]: inactive; outcome [2]: inactive; outcome [3]: inactive; outcome [4]: inactive; outcome [5]: inactive; AC50 [6]: 86.5 µM (active); outcome [7]: inactive; outcome [8]: inactive; outcome [9]: inactive; outcome [10]: inactive; outcome [11]: inactive; AC50 [12]: 97.3 µM (active); outcome [13]: inactive; outcome [14]: inactive; outcome [15]: inactive; outcome [16]: inactive; outcome [17]: inactive; outcome [18]: inactive; outcome [19]: inactive

Question: What does the source list for Cc1cc(Cc2ccc(N)c(C)c2)ccc1N?
Answer: AC50 [1]: 35.1 µM (active); outcome [2]: inactive; outcome [3]: inactive; outcome [4]: inactive; outcome [5]: inactive; outcome [6]: inactive; outcome [7]: inactive; outcome [8]: inactive; AC50 [9]: 103 µM (active); AC50 [10]: 77.8 µM (active); outcome [11]: inactive; outcome [12]: inactive; outcome [13]: inactive; outcome [14]: inactive; outcome [15]: inactive; outcome [16]: inactive; outcome [17]: inactive; AC50 [18]: 67.3 µM (active); outcome [19]: inactive

Question: What does the source list for OCC(CO)n1cnc(-c2ccc(F)cc2)c1-c1ccnc(Oc2ccccc2)n1?
Answer: outcome [1]: inactive; outcome [2]: inactive; outcome [3]: inactive; outcome [4]: inactive; outcome [5]: inactive; outcome [6]: inactive; outcome [7]: inactive; outcome [8]: inactive; outcome [9]: inactive; outcome [10]: inactive; outcome [11]: inactive; outcome [12]: inactive; outcome [13]: inactive; outcome [14]: inactive; outcome [15]: inactive; outcome [17]: inactive; outcome [18]: inactive

Question: What does the source list for Oc1ccc(O)cc1?
Answer: outcome [1]: inactive; outcome [2]: inactive; outcome [3]: inactive; outcome [4]: inactive; outcome [5]: inactive; outcome [6]: inactive; AC50 [7]: 51.4 µM (active); AC50 [8]: 19 µM (active); AC50 [9]: 100 µM (active); AC50 [10]: 71.7 µM (active); outcome [11]: inactive; outcome [12]: inactive; outcome [13]: inactive; outcome [14]: inactive; outcome [15]: inactive; outcome [16]: inactive; AC50 [17]: 91.9 µM (active); AC50 [18]: 46.3 µM (active); AC50 [19]: 67.8 µM (active)

Source: PubChem BioAssay (EPA / NIEHS)
